# Assay results from the supplement of paper PMC8728848.
# Only a selection was taken, and the strongest signals are over-represented in it overall.
# How the values were obtained:
# Experiment in all cases: glycan array binding signal (z-score within array); higher = stronger binding
# Conditions in all cases: glycan notation: IUPAC condensed, linker removed
# [1] = target: GlcNAc(a1-4)Gal(b1-4)GalNAc
# Summary of the method: (§1)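 The binding signal is a Z-score computed within each array. Data were drawn from 3228 arrays in the Consortium for Functional Glycomics database, restricted to those with a known protein sequence. Scores were averaged over arrays of the same protein sequence at different concentrations or buffers, and over linkers, and negative values can be taken as non-binding.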
# [2] = target: GlcNAc(a1-4)Gal(b1-4)GlcNAc(b1-3)Gal(b1-4)GlcNAc(b1-3)Gal(b1-4)GlcNAc
# Summary of the method: as §1
# [3] = target: GlcNAc(b1-2)[GlcNAc(b1-4)]Man(a1-3)[GlcNAc(b1-4)][GlcNAc(b1-2)[GlcNAc(b1-6)]Man(a1-6)]Man(b1-4)GlcNAc(b1-4)[Fuc(a1-6)]GlcNAc
# Summary of the method: as §1
# [4] = target: GlcNAc(b1-2)[GlcNAc(b1-6)]Man(a1-6)[GlcNAc(b1-2)Man(a1-3)]Man(b1-4)GlcNAc(b1-4)[Fuc(a1-6)]GlcNAc
# Summary of the method: as §1
# [5] = target: GlcNAc(b1-3)Gal(b1-4)GlcNAc(b1-3)Gal(b1-4)GlcNAc
# Summary of the method: as §1
# [6] = target: GlcNAc(b1-3)Gal(b1-4)GlcNAc(b1-3)Gal(b1-4)GlcNAc(b1-2)Man(a1-3)[GlcNAc(b1-3)Gal(b1-4)GlcNAc(b1-3)Gal(b1-4)GlcNAc(b1-2)Man(a1-6)]Man(b1-4)GlcNAc(b1-4)[Fuc(a1-6)]GlcNAc
# Summary of the method: as §1
# [7] = target: GlcNAc(b1-3)Gal(b1-4)GlcNAc(b1-3)Gal(b1-4)GlcNAc(b1-2)[GlcNAc(b1-3)Gal(b1-4)GlcNAc(b1-3)Gal(b1-4)GlcNAc(b1-6)]Man(a1-6)[GlcNAc(b1-3)Gal(b1-4)GlcNAc(b1-3)Gal(b1-4)GlcNAc(b1-2)Man(a1-3)]Man(b1-4)GlcNAc(b1-4)[Fuc(a1-6)]GlcNAc
# Summary of the method: as §1
# [8] = target: GlcNAc(b1-4)GlcNAc(b1-4)GlcNAc(b1-4)GlcNAc(b1-4)GlcNAc
# Summary of the method: as §1
# [9] = target: Man(a1-2)Man(a1-3)[Man(a1-2)Man(a1-6)]Man
# Summary of the method: as §1
# [10] = target: Man(a1-2)Man(a1-3)[Man(a1-2)Man(a1-6)]Man(a1-6)[Man(a1-2)Man(a1-2)Man(a1-3)]Man
# Summary of the method: as §1
# [11] = target: Man(a1-3)[Man(a1-6)]Man(a1-6)[Man(a1-2)Man(a1-3)]Man(b1-4)GlcNAc(b1-4)GlcNAc
# Summary of the method: as §1
# [12] = target: Man(a1-3)[Man(a1-6)]Man(a1-6)[Man(a1-3)]Man
# Summary of the method: as §1
# Man(a1-6)Man = target: Man(a1-6)Man
# Summary of the method: as §1
# [13] = target: Neu5Ac(a2-3)Gal(b1-4)GlcNAc(b1-3)Gal(b1-4)GlcNAc(b1-3)Gal(b1-4)GlcNAc(b1-2)Man(a1-3)[Neu5Ac(a2-3)Gal(b1-4)GlcNAc(b1-3)Gal(b1-4)GlcNAc(b1-3)Gal(b1-4)GlcNAc(b1-2)Man(a1-6)]GalNAc
# Summary of the method: as §1
# [14] = target: Neu5Ac(a2-3)Gal(b1-4)GlcNAc(b1-3)Gal(b1-4)GlcNAc(b1-3)[Neu5Ac(a2-3)Gal(b1-4)GlcNAc(b1-3)Gal(b1-4)GlcNAc(b1-6)]GalNAc
# Summary of the method: as §1
# [15] = target: Neu5Ac(a2-3)Gal(b1-4)GlcNAc(b1-3)[Neu5Ac(a2-3)Gal(b1-4)GlcNAc(b1-6)]GalNAc
# Summary of the method: as §1
# [16] = target: Neu5Ac(a2-3)Gal(b1-4)GlcNAc(b1-6)[Gal(b1-3)]GalNAc
# Summary of the method: as §1
# [17] = target: Neu5Ac(a2-3)Gal(b1-4)[Fuc(a1-3)]GlcNAc(b1-2)Man
# Summary of the method: as §1
# [18] = target: Neu5Ac(a2-6)Gal(b1-3)GlcNAc(b1-3)[Gal(b1-4)GlcNAc(b1-6)]Gal(b1-4)Glc
# Summary of the method: as §1
# [19] = target: Neu5Ac(a2-6)Gal(b1-4)GlcNAc
# Summary of the method: as §1
# [20] = target: Neu5Ac(a2-6)Gal(b1-4)GlcNAc(b1-2)Man(a1-6)Man(b1-4)GlcNAc(b1-4)GlcNAc
# Summary of the method: as §1
# [21] = target: Neu5Ac(a2-6)Gal(b1-4)GlcNAc(b1-3)Gal(b1-4)GlcNAc(b1-3)[Neu5Ac(a2-6)Gal(b1-4)GlcNAc(b1-3)Gal(b1-4)GlcNAc(b1-6)]GalNAc
# Summary of the method: as §1
# [22] = target: Neu5Ac(a2-6)Gal(b1-4)GlcNAc(b1-3)Gal(b1-4)GlcNAc(b1-6)[Gal(b1-3)]GalNAc
# Summary of the method: as §1
# [23] = target: Neu5Ac(a2-6)Gal(b1-4)GlcNAc(b1-6)[Gal(b1-3)GlcNAc(b1-3)]Gal(b1-4)Glc
# Summary of the method: as §1
# Neu5Ac(a2-6)GalNAc = target: Neu5Ac(a2-6)GalNAc
# Summary of the method: as §1
# [24] = target: Neu5Ac(a2-6)GalNAc(b1-4)GlcNAc
# Summary of the method: as §1
# [25] = target: Neu5Ac(a2-6)GalNAc(b1-4)GlcNAc6S
# Summary of the method: as §1
# [26] = target: Neu5Ac(a2-6)GlcNAc(b1-4)GlcNAc
# Summary of the method: as §1
# [27] = target: Neu5Ac(a2-8)Neu5Ac(a2-3)Gal(b1-4)Glc
# Summary of the method: as §1
binder,measurement,setting,value
Aap brpt (Staphylococcus epidermidis) (protein) VDGDPITSTEEIPFDKKREFDPNLAPGTEKVVQKGEPGTKTITTPTTKNPLTGEKVGEGEPTEKITKQPVDEIVHYGGEEIKTGHKDEFDPNAPKGSQTTQPGKPGVKNPDTGEVVTPPVDDVTKYGPVDGDPITSTEEIPFDKKREFDPNLAPGTEKVVQKGEPGTKTITTPTTKNPLTGEKVGEGEPTEKITKQPVDEIVHYGGEEIKPGHKDEFDPNAPKGSQEDVPGKPGVKNPDTGEVVTPPVDDVTKYGPVDGDSITSTEEIPFDKKREFDPNLAPGTEKVVQKGEPGTKTITTPTTKNPLTGEKVGEGEPTEKITKQPVDEIVHYGGEQIPQGHKDEFDPNAPVDSKTEVPGKPGVKNPDTGEVVTPPVDDVTKYGPVDGDSITSTEEIPFDKKREFDPNLAPGTEKVVQKGEPGTKTITTPTTKNPLTGEKVGEGKSTEKVTKQPVDEIVEYGPTK,glycan array binding signal (z-score),[1],-1.15
same,glycan array binding signal (z-score),[2],0.541
same,glycan array binding signal (z-score),[3],0.314
same,glycan array binding signal (z-score),[4],-0.222
same,glycan array binding signal (z-score),[5],-0.363
same,glycan array binding signal (z-score),[6],2.65
same,glycan array binding signal (z-score),[7],3.02
same,glycan array binding signal (z-score),[8],-1.51
same,glycan array binding signal (z-score),[9],-0.923
same,glycan array binding signal (z-score),[10],2.59
same,glycan array binding signal (z-score),[11],2.29
same,glycan array binding signal (z-score),[12],-1
same,glycan array binding signal (z-score),Man(a1-6)Man,1.21
same,glycan array binding signal (z-score),[13],1.19
same,glycan array binding signal (z-score),[14],0.565
same,glycan array binding signal (z-score),[15],0.328
same,glycan array binding signal (z-score),[16],-0.96
same,glycan array binding signal (z-score),[17],0.096
same,glycan array binding signal (z-score),[18],-0.86
same,glycan array binding signal (z-score),[19],-0.403
same,glycan array binding signal (z-score),[20],-0.15
same,glycan array binding signal (z-score),[21],2.85
same,glycan array binding signal (z-score),[22],2.73
same,glycan array binding signal (z-score),[23],0.258
same,glycan array binding signal (z-score),Neu5Ac(a2-6)GalNAc,1.84
same,glycan array binding signal (z-score),[24],0.115
same,glycan array binding signal (z-score),[25],-0.313
same,glycan array binding signal (z-score),[26],2.43
same,glycan array binding signal (z-score),[27],-0.002
